Out of some 55,000 sequences screened, about 5,800 (11%) were called active. Cut-off read from the data, not from the text of the source: active = GI50 up to about 1.1 µM and inactive = higher. Many of the other results were omitted from the sample, so actives are more common in it than they were. Measured potencies and affinities stand elsewhere.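 Where inhibition never reached the appropriate level, the endpoint shown equals the highest concentration tested. Otherwise, values were interpolated linearly from a five-concentration, 48-hour dose response in 96-well plates. GI50 = concentration required for 50% inhibition of growth.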
Test system: CCRF-CEM
Assay: NCI tumour cell line growth inhibition, 48 h

Question: For “mu-(1,7-nanodiamine-N,N')bis-(cis-aminedichloroplatimum (II)), CHEMBL2146215”, which GI50 is on record?
Answer: 0.925 µM

Question: With “[Bis(aminomethyl)tetramethylenesilane]dichloropaltinum(II), CHEMBL2146205” as the substance, how does the GI50 read?
Answer: 1.56 µM

Question: For “[Bis(aminomethyl)diethylsilane]tetrachloroplatinum(IV), CHEMBL2146203”, which GI50 is on record?
Answer: 0.283 µM

Question: With “[Bis(aminomethyl)pentamethylenesilane]dichloropaltinum(II), CHEMBL2146202” as the substance, how does the GI50 read?
Answer: 0.202 µM

Question: “[Bis(aminomethyl)dimethylsilane]dichloroplatinum (II), CHEMBL2146201” was tested. Which GI50 did it give?
Answer: 3.66 µM

Question: For “[Bis(aminomethyl)pentamethylenesilane]tetrachloropaltinum(IV), CHEMBL2146204”, which GI50 is on record?
Answer: 0.0953 µM

Question: With “ACRIFLAVINE HYDROCHLORIDE, CHEMBL5219995” as the substance, how does the GI50 read?
Answer: 0.233 µM

Question: How did the GI50 turn out when CISPLATIN, CHEMBL11359 was run?
Answer: 1.12 µM

Question: Which GI50 does the source give for “cis-Bis[[(trimethylsilyl)methyl]amino]tetrachloroplatinum(IV), CHEMBL2146191” here?
Answer: 1.23 µM

Question: How did the GI50 turn out when “[Bis(aminomethyl)dimethylsilane]tetrachloroplatinum(IV), CHEMBL2146190” was run?
Answer: 0.805 µM

Question: “[Bis(aminomethyl)tetramethylenesilane]tetrachloropaltinum(IV), CHEMBL2146189” was tested. Which GI50 did it give?
Answer: 0.246 µM

Question: “[Bis(aminomethyl)ethylmethylsilane]tetrachloroplatinum(IV), CHEMBL2146192” was tested. Which GI50 did it give?
Answer: 0.381 µM

From ChEMBL document CHEMBL1201862, “PubChem BioAssay data set” (2004)
